Measurements published in PubChem BioAssay (Tox21).
Several values for one entry are separate records, joined by “and”; a condition that tells them apart may be missing. Equal entries are not always repeated. Activity calls are given as the source filed them. Calls come from the whole dose curve.
% is set by controls: 0 for no effect and ±100 for the full control effect.

Test: qHTS assay to identify small molecule agonists of the estrogen related receptor (ERR) signaling pathway from Tox21 library (AID 1224849); note: nearly all actives have a fitted effect of over 15% in size
Settings: ERR reporter cell line, ONE-Glo luciferase, 18 h; at 42.5 µM (top of the series)
Text: National Center for Advancing Translational Sciences [NCATS]
NIH Chemical Genomics Center [NCGC]
U.S. Environmental Protection Agency [EPA]
National Institutes of Environmental Health Sciences [NIEHS]
National Toxicology Program [NTP]
Estrogen related receptors (ERRs), the first orphan nuclear receptors discovered, play an important role in the control of cellular energy metabolism. ERRs are required for high-energy production in response to the environmental challenges. ERR-alpha was also identified as an adverse marker for breast cancer progression; ERR-alpha-positive tumors have a poor prognosis. To screen and to identify environmental compounds that perturb the ERR signaling pathways could provide valuable information for potential therapeutic or preventive measures in the treatment of metabolic disease. For identifying ERR agonists, ERR cell line (provided by NTP) has been used to screen Tox21 10K library.
The ERR cells were dispensed at 2,000 cells/5 ul/well in 1536-well white plates using a Multidrop dispenser. After the assay plates were incubated at a 37 C/5% CO2 incubator for 6 hours, 23 nL of compounds dissolved in DMSO, positive and negative controls or DMSO only was transferred to the assay plate by a pin tool. The plates were incubated at 37 C for 18 hours. 4 ul/well of One-Glo reagent was added into the assay plates using a Flying Reagent Dispenser. After 30-minute incubation at room temperature, the luminescence intensity in the plates was measured using a ViewLux plate reader.
With O=C(O)CCCCC1CCSS1 (stereo not given) the activity change, positive = activation was 4.75% (inactive). For Oc1cccc(O)c1, the activity change, positive = activation was 6.02% (inactive). With CCCCCCCCOc1ccc(C(=O)c2ccccc2)c(O)c1 the activity change, positive = activation was -7.25% (inactive). For CCN(CC)CCOC(=O)c1ccc(N)cc1, the activity change, positive = activation was 3.59% (inactive). With OCCCc1ccccc1 the activity change, positive = activation was -1.08% (inactive). With CCCCNC(=O)NS(=O)(=O)c1ccc(N)cc1 the activity change, positive = activation was -4% (inactive). In the case of NC(=O)N/N=C/c1ccc([N+](=O)[O-])o1, the activity change, positive = activation is reported as -13.7% (inactive). With C[C@]12CC[C@@H]3c4ccc(O)cc4C[C@@H](CCCCCCCCCS(=O)CCCC(F)(F)C(F)(F)F)[C@H]3[C@@H]1CC[C@@H]2O (stereo not given in full) the activity change, positive = activation was -35% (inactive) and -33.1% (inactive). In the case of O=c1cc[nH]c(=O)[nH]1, the activity change, positive = activation is reported as 5.28% (inactive). For CCOC(=O)C(C)(C)Oc1ccc(Cl)cc1, the activity change, positive = activation was 1.46% (inactive). In the case of OC[C@@H](O)[C@@H](O)[C@H](O)[C@H](O)CO, the activity change, positive = activation is reported as 2.34% (inactive). For Cc1ccc(O)c(-n2nc3ccccc3n2)c1, the activity change, positive = activation was 147% (active). In the case of CC(C)Cc1ccc(C(C)C(=O)O)cc1 (stereo not given), the activity change, positive = activation is reported as 3.45% (inactive). In the case of CC1(C)O[C@@H]2[C@@H](CO[C@@]3(COS(N)(=O)=O)OC(C)(C)O[C@@H]23)O1, the activity change, positive = activation is reported as 1.2% (inactive). For CO[C@H]1C=CO[C@@]2(C)Oc3c(C)c(O)c4c(O)c(c(/C=N/N5CCN(C)CC5)c(O)c4c3C2=O)NC(=O)/C(C)=C\C=C[C@H](C)[C@H](O)[C@@H](C)[C@@H](O)[C@@H](C)[C@H](OC(C)=O)[C@@H]1C, the activity change, positive = activation was -25.2% (inactive) and -32.7% (inactive).

Same assay, conditions: ERR reporter cell line, ONE-Glo luciferase, 18 h; at 92.4 µM (top of the series)
In the case of O=C(O)CCCCC1CCSS1 (stereo not given), the activity change, positive = activation is reported as -0.498% (inactive) and 6.05% (inactive). In the case of Oc1cccc(O)c1, the activity change, positive = activation is reported as -15.4% (inactive) and -1.21% (inactive). For CCCCCCCCOc1ccc(C(=O)c2ccccc2)c(O)c1, the activity change, positive = activation was 6.94% (inactive) and -4.94% (inactive). In the case of CCCCOCCOCCOC(C)=O, the activity change, positive = activation is reported as 0.387% (inactive) and 1.02% (inactive). For CCN(CC)CCOC(=O)c1ccc(N)cc1, the activity change, positive = activation was 2.93% (inactive). For OCCCc1ccccc1, the activity change, positive = activation was 4.65% (inactive). For Cc1cccc2ccccc12, the activity change, positive = activation was -5.59% (inactive) and 0.133% (inactive). With CCCCNC(=O)NS(=O)(=O)c1ccc(N)cc1 the activity change, positive = activation was 2.9% (inactive). With COC(=O)C1CCC(C(=O)OC)CC1 (stereo not given) the activity change, positive = activation was 0.483% (inactive) and 7.26% (inactive) and 4.66% (inactive). For NC(=O)N/N=C/c1ccc([N+](=O)[O-])o1, the activity change, positive = activation was -3.25% (inactive) and -34% (inactive). For C[C@]12CC[C@@H]3c4ccc(O)cc4C[C@@H](CCCCCCCCCS(=O)CCCC(F)(F)C(F)(F)F)[C@H]3[C@@H]1CC[C@@H]2O (stereo not given in full), the activity change, positive = activation was -37.7% (inactive). In the case of O=c1cc[nH]c(=O)[nH]1, the activity change, positive = activation is reported as 0.687% (inactive). In the case of O=C(OCc1ccccc1)c1ccccc1, the activity change, positive = activation is reported as 13.6% (inactive). In the case of CCOC(=O)C(C)(C)Oc1ccc(Cl)cc1, the activity change, positive = activation is reported as 1.63% (inactive) and -0.349% (inactive). For OC[C@@H](O)[C@@H](O)[C@H](O)[C@H](O)CO, the activity change, positive = activation was 1.3% (inactive) and 3.91% (inactive). With CCCCCCCC(=O)OCC(O)CO (stereo not given) the activity change, positive = activation was 1.37% (inactive). With Cc1ccc(O)c(-n2nc3ccccc3n2)c1 the activity change, positive = activation was 109% (active) and 139% (active). With O=C1CCCCCN1 the activity change, positive = activation was 0.0496% (inactive) and -0.16% (inactive). In the case of CC(C)Cc1ccc(C(C)C(=O)O)cc1 (stereo not given), the activity change, positive = activation is reported as -6.89% (inactive) and 1.38% (inactive). With CC1(C)O[C@@H]2[C@@H](CO[C@@]3(COS(N)(=O)=O)OC(C)(C)O[C@@H]23)O1 the activity change, positive = activation was -14.9% (inactive). For CC(C)CC(C)CC(O)CC(C)C (stereo not given), the activity change, positive = activation was 3.18% (inactive) and 4.59% (inactive). For COC(=O)c1ccc(C=O)cc1, the activity change, positive = activation was -0.881% (inactive). In the case of C=C(C)OC(C)=O, the activity change, positive = activation is reported as 4.28% (inactive) and 3.36% (inactive). For CO[C@H]1C=CO[C@@]2(C)Oc3c(C)c(O)c4c(O)c(c(/C=N/N5CCN(C)CC5)c(O)c4c3C2=O)NC(=O)/C(C)=C\C=C[C@H](C)[C@H](O)[C@@H](C)[C@@H](O)[C@@H](C)[C@H](OC(C)=O)[C@@H]1C, the activity change, positive = activation was -53.6% (inactive). In the case of O=C(O)CN(CC(=O)O)CC(=O)O, the activity change, positive = activation is reported as 0.123% (inactive) and 2.89% (inactive).
